Bioassay records as filed in PubChem.
SARS PLpro yeast: SARS-CoV PLP inhibition in yeast. Potency, µM (titrated, usually from 32.9 µM), for the others: top-dose activity, positive = growth rescue, hits mostly activators. actives 0.19% (n = 330,000). S. cerevisiae expressing SARS-CoV PLpro, growth rescue; calls by dose curve; further: potency means the concentration at half of the fitted maximal effect; 0% is about no effect; nearly all actives have a fitted effect of over 55% in size
NS1 inh: influenza NS1 inhibition; actives 0.4% (n = 270,000); Potency, µM (highest dose often 46.1 µM), without a hit: top-dose activity, positive = more growth; AID 2326; calls by dose curve; further: potency means the concentration at half of the fitted maximal effect; actives are rising curves; nearly all actives have a fitted effect of over 50% in size
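S. cerevisiae expressing influenza A NS1, grown in glucose, washed, then diluted 1:100 into pH 6.0 -URA galactose medium with 23 nl compound. Growth recovery read as OD600; NS1-free strain serves as control.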
Pf growth 48h: P. falciparum growth inhibition at 48 hours (one generation); actives 5.9% (n = 310,000); Potency, µM (doses to about 28.7 µM), without a hit: at the top dose activity change, negative = inhibition, most hits filed as inhibitors; P. falciparum luciferase growth in erythrocytes, 48 h; further: potency means the concentration at half of the fitted maximal effect; on the % scale 0 is the no-effect control and ±100 the full control effect
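In quantitative HTS format, infected erythrocytes bearing luciferase-reporter parasites were treated for a single generation at 37 C. Luminescence after adding detection reagent served as the growth measure.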
Shiga inhibitor: blocks Shiga toxin action in Vero cells; Vero cells, Shiga toxin protein synthesis inhibition reporter; inhibition, % at 38.7 µM; actives 9.2% (n = 290,000); AID 2315; in the data active means inhibition mostly above about 28%, no sharp cut-off; inactive means mostly below about 43%; further: 0% is about no effect
CHX counter: counter-screen for Shiga toxin inhibitors: cycloheximide protein synthesis inhibition | cell reporter, cycloheximide protein synthesis inhibition counterscreen | max response, % | actives 12% (n = 300,000) | AID 2314; in the data active means max response mostly above about 13%, no sharp cut-off; inactive means mostly below about 14%; further: read at 38.3 µM for the half of the compounds with a filed dose; 0% is about no effect
Pf growth 96h: P. falciparum growth inhibition at 96 hours. P. falciparum luciferase reporter growth, 96 h. Potency, µM (doses to about 28.7 µM), for inactives: at the highest dose activity change, negative = inhibition, most hits filed as inhibitors. actives 6.9% (n = 320,000); further: potency means the concentration at half of the fitted maximal effect; on the % scale 0 is the no-effect control and ±100 the full control effect
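Luminescence readout: decreased luciferase signal marks inhibited growth of reporter-expressing P. falciparum in infected red cells (2% hematocrit, 0.05% parasitemia final), exposed to compound two generations (96 h, 37 C, 5% CO2).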
* = called active by the depositor. In the library only some 21% were active in any assay of this set; here they are far more common. Unless noted, the call rests on the fitted dose curve; in most records, active means well fitted inhibition curve with a large enough effect; inconclusive means small, poorly fitted or top-dose-only effect, or another doubt; inactive means no such curve, though single readings can be large or run the other way.

For COc1cc(OC)cc(C(=O)N=c2sc3ccccc3n2C)c1 the results were SARS PLpro yeast -2%, Pf growth 48h 351%, Shiga inhibitor 33*, CHX counter 29* and Pf growth 96h 143%.
Screening CC(C)CCN(CCC(C)C)CC(O)Cn1c2ccccc2c(=O)c2ccccc21 (stereo unspecified) returned SARS PLpro yeast 0%, NS1 inh -7%, Pf growth 48h 1.7µM*, Shiga inhibitor -12, CHX counter -4 and Pf growth 96h inconclusive.
For O=[N+]([O-])c1ccc(N2CCCC2)nc1 the results were SARS PLpro yeast -1%, NS1 inh 1%, Pf growth 48h 42%, Shiga inhibitor -2, CHX counter -2 and Pf growth 96h 39%.
`CC(C)Nc1nc(Cl)nc(Nc2ccccc2)n1` gave SARS PLpro yeast 15%, NS1 inh -4%, Pf growth 48h 60%, Shiga inhibitor 53*, CHX counter 39* and Pf growth 96h inconclusive.
`Cc1cccc(-c2nsc(SCC(=O)NCc3ccco3)n2)c1` gave SARS PLpro yeast -5%, NS1 inh -51%, Pf growth 48h 39%, Shiga inhibitor 9, CHX counter 23* and Pf growth 96h -25%.
Screening COc1cc2c(cc1OC)C(c1cccs1)NCC2 (stereo unspecified) returned SARS PLpro yeast -1%, NS1 inh -2%, Pf growth 48h 4%, Shiga inhibitor -3, CHX counter -2 and Pf growth 96h 86%.
`CN1CCCC(OC(=O)c2ccc(Cl)cc2)C1` (stereo unspecified) gave SARS PLpro yeast 1%, NS1 inh 4%, Pf growth 48h -11%, Shiga inhibitor -2, CHX counter -2 and Pf growth 96h -6%.
CCC(=O)Nc1ccc(NC(=O)c2oc3ccccc3c2C)cc1 was read as SARS PLpro yeast 1%, NS1 inh -28%, Pf growth 48h 88%, Shiga inhibitor 24, CHX counter 10* and Pf growth 96h inconclusive.
Screening NS(=O)(=O)c1cccc(NC(=O)COC(=O)CCN2C(=O)c3ccccc3C2=O)c1 returned SARS PLpro yeast 3%, Pf growth 48h -5% and Pf growth 96h inconclusive.
`COc1ccc(C(=O)NCCCOC(=O)c2ccc(OC)cc2)cc1` gave SARS PLpro yeast inconclusive, NS1 inh -4%, Pf growth 48h -14%, Shiga inhibitor -9, CHX counter -3 and Pf growth 96h inconclusive.
O=C(Nc1cccc(C(F)(F)F)c1)c1ccccc1NC(=O)C1CCCCC1 was read as SARS PLpro yeast -21%, NS1 inh 6%, Pf growth 48h inconclusive, Shiga inhibitor -12, CHX counter -3 and Pf growth 96h 0%.
CC(=O)NC(C)c1cc(F)c2cccnc2c1O (stereo unspecified) was read as SARS PLpro yeast 10%, Pf growth 48h inconclusive and Pf growth 96h inconclusive.
For Cc1ccc2[nH]c(CNC(=O)C3CCCCC3)cc2c1 the results were SARS PLpro yeast -4%, NS1 inh -4%, Pf growth 48h -8%, Shiga inhibitor 14, CHX counter 12 and Pf growth 96h 22%.
`CCOC(=O)C1=C(C)Nc2ccccc2N/C1=N\S(=O)(=O)c1cc(C(=O)O)ccc1Cl` gave SARS PLpro yeast -1%, Pf growth 48h 2% and Pf growth 96h inconclusive.
Screening O=C(O)c1ccc(Cn2nnc3sc4c(c3c2=O)CCCC4)cc1 returned SARS PLpro yeast -1%, Pf growth 48h 58%, Shiga inhibitor 167*, CHX counter 41* and Pf growth 96h -10%.
Cn1c(COc2ccccc2)nc2ccccc21 was read as SARS PLpro yeast 8%, NS1 inh 8%, Pf growth 48h 39%, Shiga inhibitor 67*, CHX counter 32* and Pf growth 96h -8%.
COc1ccc(N(C(=O)CSCC(=O)Nc2cc(C)on2)C(C(=O)NC2CCCCC2)c2ccc(O)c(O)c2)cc1 (stereo unspecified) was read as SARS PLpro yeast -9%, NS1 inh 2%, Pf growth 48h -4%, Shiga inhibitor -2, CHX counter -1 and Pf growth 96h 2.6µM*.
COc1ccc(C(C)(C)C)cc1NC(=O)Nc1ccc2c(c1)OCO2 was read as SARS PLpro yeast -88%, NS1 inh -111%, Pf growth 48h inconclusive, Shiga inhibitor 31, CHX counter 11 and Pf growth 96h 291%.
For CNC(C(=O)c1ccccc1)C(OC(C)=O)c1cccc([N+](=O)[O-])c1 (stereo unspecified) the results were SARS PLpro yeast -1%, NS1 inh 8%, Pf growth 48h inconclusive, Shiga inhibitor -7, CHX counter 4 and Pf growth 96h 2.9µM*.
Screening NC1=NC[C@H](Cc2ccc(O)cc2)N1CC1CCCCC1 returned SARS PLpro yeast 0%, NS1 inh -1%, Pf growth 48h 5.9µM*, Shiga inhibitor -6, CHX counter -2 and Pf growth 96h 2.6µM*.
Screening Cc1ccc(NC(=O)c2cc(C)n(-c3ccccc3)c2C)cc1 returned SARS PLpro yeast -63%, NS1 inh 9%, Pf growth 48h -74%, Shiga inhibitor 25, CHX counter 26* and Pf growth 96h -99%.
COc1ccc(C(CNC(=O)CNC(=O)c2cc(OC)c(OC)c(OC)c2)N2CCOCC2)cc1 (stereo unspecified) was read as SARS PLpro yeast 9%, Pf growth 48h 0% and Pf growth 96h 52%.
Cc1nn(-c2ccccc2)c(N)c1C1(O)C(=O)Nc2ccccc21 (stereo unspecified) was read as SARS PLpro yeast -1%, NS1 inh 3%, Pf growth 48h 45%, Shiga inhibitor -5, CHX counter -2 and Pf growth 96h 29%.
For Cc1n(CC(O)COC2CCCCC2)c2ccccc2[n+]1C (stereo unspecified) the results were SARS PLpro yeast 16%, NS1 inh 2%, Pf growth 48h 6.6µM*, Shiga inhibitor -3, CHX counter -5 and Pf growth 96h 27%.
`O=C(COc1ccc(Br)cc1)N1CCN(c2ccccc2)CC1` gave SARS PLpro yeast -6%, NS1 inh -11%, Shiga inhibitor -10, CHX counter -3 and Pf growth 96h 4.7µM*.
COc1ccc(C2=NOC(Cn3nc(C(=O)O)cc3-c3ccccc3)C2)cc1 (stereo unspecified) was read as SARS PLpro yeast -1%, NS1 inh 17%, Pf growth 48h 7%, Shiga inhibitor 8, CHX counter -2 and Pf growth 96h 78%.
`CCC(=O)N1N=C(c2ccc(NS(=O)(=O)c3ccccc3)cc2)CC1c1ccco1` (stereo unspecified) gave SARS PLpro yeast 4%.
Screening Cn1c(Cc2nc3ccccc3n2C)nc2ccccc21 returned SARS PLpro yeast 5%, Pf growth 48h inconclusive and Pf growth 96h 30%.
